Assay [1] can be described thus: antimalarial activity against Dd2 strain (AID 2302;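 active = growth inhibition above 50% at the single 2 µM test dose, taken to imply half-maximal potency below 2 µM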;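 also: 0% = DMSO untreated growth and 100% = chloroquine plus artemisinin killed control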). As to conditions: P. falciparum Dd2 in RBCs, LDH growth readout, 72 h; at 2 µM; hits give high values.
Assay [2] can be described thus: human hepatoma cell viability loss – ATP luminescence, cytotoxicity control for P. falciparum antimalarial project, primary screen (AID 2303;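 active = inhibition above 50%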;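 also: 0% = DMSO wells and 100% = digitonin-killed cells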). The following applies: HepG2 viability, 24-48 h, at 10 µM, hits give high values.
The target of assay [3] is L-lactate dehydrogenase (Plasmodium falciparum (isolate CDC / Honduras)) (UniProt Q27743). Briefly: PfLDH activity inhibition – cell lysate, 3D7 strain, counter-screen for P. falciparum growth inhibition project (AID 2304).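 Also: 0% = vehicle and 100% = reference inhibitor.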 The following applies: P. falciparum 3D7 crude extract, LDH APAD/NBT absorbance; at 2 µM; hits give high values. On the technique in general: The purpose of a counterscreen is to sort out artefacts and off-target activity.

Assay [4] is described as follows: inhibition of 3D7 malaria parasite growth – strain 3D7 (AID 2306).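 Also: 0% = DMSO wells and 100% = chloroquine plus artemisinin control wells.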 The following applies: P. falciparum 3D7 erythrocytic growth, LDH absorbance, 72 h; at 2 µM; hits give high values.
In assay [5] the target is Calcium-dependent protein kinase 1 (Plasmodium falciparum (isolate 3D7)) (UniProt P62344). Briefly: PfCDPK1 kinase inhibitors, biochemical, TCAMS library (AID 1159585; cut-off not given, nearly all actives have IC50 up to about 0.98 µM;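 also: inhibitors leave more ATP so luminescence rises with inhibition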). The following applies: recombinant PfCDPK1, Kinase-Glo ATP depletion luminescence. For orientation: Kinase-Glo reads ATP consumption through a luciferase reaction.
Assay [6] concerns the target Plasmodium falciparum protein kinase 6 (PK6, PF3D7_1337100) (UniProt Q8IDW1). The experiment in a line: PfPK6 kinase inhibitors, biochemical, TCAMS library (AID 1159586). As to conditions: recombinant PfPK6, Kinase-Glo ATP depletion luminescence.
Assay [7] has as its target Protein kinase 7 (PK7), Plasmodium falciparum 3D7 (PF3D7_0213400) (UniProt Q7YTF7). Briefly: inhibition of Plasmodium PK7 catalytic activity – biochemical, TCAMS antimalarial set, Kinase-Glo luminescence (AID 1159587). As to conditions: recombinant PfPK7, Kinase-Glo ATP depletion luminescence.
The target in assay [8] is Calcium-dependent protein kinase 4 (Plasmodium falciparum (isolate 3D7)) (UniProt Q8IBS5). Briefly: PfCDPK4 kinase inhibitors, biochemical, TCAMS library (AID 1159588; cut-off not given, nearly all actives have IC50 up to about 0.91 µM). The following applies: recombinant PfCDPK4, Kinase-Glo ATP depletion luminescence.

Unmarked numbers belong to inactive results. For part of these data: Measured potencies and affinities stand elsewhere. Active and inactive are the calls of the source. Unless noted, no rule for the calls is given here.

Sequence of Calcium-dependent protein kinase 1 (Plasmodium falciparum (isolate 3D7)) (P62344 whole entry, looked up): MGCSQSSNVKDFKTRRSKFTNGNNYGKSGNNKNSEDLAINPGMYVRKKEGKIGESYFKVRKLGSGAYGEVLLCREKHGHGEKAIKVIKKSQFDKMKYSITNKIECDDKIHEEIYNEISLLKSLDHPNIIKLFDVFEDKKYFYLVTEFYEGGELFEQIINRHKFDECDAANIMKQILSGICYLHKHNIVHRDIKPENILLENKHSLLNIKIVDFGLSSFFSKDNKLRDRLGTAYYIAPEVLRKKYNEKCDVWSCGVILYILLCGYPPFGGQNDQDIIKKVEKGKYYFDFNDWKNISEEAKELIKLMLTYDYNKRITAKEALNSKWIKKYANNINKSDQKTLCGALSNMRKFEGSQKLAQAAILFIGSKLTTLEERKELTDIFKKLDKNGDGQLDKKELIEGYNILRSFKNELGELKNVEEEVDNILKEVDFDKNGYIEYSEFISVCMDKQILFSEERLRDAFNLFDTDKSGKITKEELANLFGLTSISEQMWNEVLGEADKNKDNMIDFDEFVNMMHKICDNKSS
Sequence of Protein kinase 7 (PK7), Plasmodium falciparum 3D7 (PF3D7_0213400) (Q7YTF7 1-343): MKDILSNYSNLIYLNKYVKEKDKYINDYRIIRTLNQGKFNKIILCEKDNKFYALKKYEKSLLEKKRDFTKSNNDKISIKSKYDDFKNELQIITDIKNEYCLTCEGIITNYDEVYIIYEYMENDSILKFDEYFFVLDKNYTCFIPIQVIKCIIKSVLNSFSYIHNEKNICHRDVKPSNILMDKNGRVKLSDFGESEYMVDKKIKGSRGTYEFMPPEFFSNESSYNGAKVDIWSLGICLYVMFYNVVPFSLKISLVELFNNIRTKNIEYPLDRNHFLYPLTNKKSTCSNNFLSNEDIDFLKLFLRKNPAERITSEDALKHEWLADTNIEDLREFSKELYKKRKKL
Sequence of Calcium-dependent protein kinase 4 (Plasmodium falciparum (isolate 3D7)) (Q8IBS5 whole entry, looked up): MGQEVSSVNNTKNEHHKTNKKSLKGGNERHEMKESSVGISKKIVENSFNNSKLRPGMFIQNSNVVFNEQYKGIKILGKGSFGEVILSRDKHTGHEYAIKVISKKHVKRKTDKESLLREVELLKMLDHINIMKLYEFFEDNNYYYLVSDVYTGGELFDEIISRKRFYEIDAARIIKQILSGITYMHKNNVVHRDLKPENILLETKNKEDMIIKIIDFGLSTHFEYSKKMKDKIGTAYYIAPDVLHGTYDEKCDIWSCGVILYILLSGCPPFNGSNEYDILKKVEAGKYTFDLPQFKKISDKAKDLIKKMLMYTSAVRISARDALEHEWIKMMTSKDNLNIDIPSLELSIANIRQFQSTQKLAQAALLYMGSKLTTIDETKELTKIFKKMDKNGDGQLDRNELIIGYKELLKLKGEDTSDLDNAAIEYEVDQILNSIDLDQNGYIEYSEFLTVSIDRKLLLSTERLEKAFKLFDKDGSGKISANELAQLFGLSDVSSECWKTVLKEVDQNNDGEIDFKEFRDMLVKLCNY
Sequence of L-lactate dehydrogenase (Plasmodium falciparum (isolate CDC / Honduras)) (Q27743 whole entry, looked up): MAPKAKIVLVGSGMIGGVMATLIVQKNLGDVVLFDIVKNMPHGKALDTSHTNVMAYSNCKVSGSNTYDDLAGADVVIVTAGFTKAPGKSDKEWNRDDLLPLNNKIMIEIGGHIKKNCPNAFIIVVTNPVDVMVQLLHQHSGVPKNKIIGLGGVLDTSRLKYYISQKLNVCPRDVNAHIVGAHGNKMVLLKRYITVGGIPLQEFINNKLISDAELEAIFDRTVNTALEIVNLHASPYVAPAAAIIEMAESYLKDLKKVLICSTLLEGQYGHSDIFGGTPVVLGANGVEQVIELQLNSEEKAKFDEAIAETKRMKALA
Sequence of Plasmodium falciparum protein kinase 6 (PK6, PF3D7_1337100) (Q8IDW1 1-305): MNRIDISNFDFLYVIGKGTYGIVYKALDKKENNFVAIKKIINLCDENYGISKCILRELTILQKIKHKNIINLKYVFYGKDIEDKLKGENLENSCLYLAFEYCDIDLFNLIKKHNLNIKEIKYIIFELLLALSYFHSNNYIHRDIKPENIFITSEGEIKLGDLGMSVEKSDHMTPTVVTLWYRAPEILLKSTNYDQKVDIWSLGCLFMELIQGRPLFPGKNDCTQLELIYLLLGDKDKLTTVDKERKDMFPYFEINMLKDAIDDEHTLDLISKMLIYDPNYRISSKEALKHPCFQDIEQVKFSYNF

By inhibition is commonly meant the relative decrease from the control value, in per cent. `NC(=O)c1cnc2cc(-c3ccoc3)ccc2c1Nc1ccc(NC(=O)Nc2ccccc2Cl)cc1`: the results for the growth inhibition in assay [1] and in assay [4] were 76% (active) and 100% (active), respectively. Moreover, the inhibition in assay [2] is 39%; in assay [3], -5%. Further, the outcome in assay [5], in assay [6], in assay [7] and in assay [8] was inactive.

As to `Fc1ccc(C=NNc2ccnc3ccccc23)cc1`, the growth inhibition in assay [1] and in assay [4] was 101% (active) in each case. Further, the inhibition was 21% in assay [2] and 4% in assay [3]. The result in assay [5], in assay [6], in assay [7] and in assay [8] was inactive.

As to `O=C(/C=C/c1ccc(Cl)c(Cl)c1)NCCCCCN1CCC(NS(=O)(=O)c2cc(Cl)cc(Cl)c2)CC1`, the growth inhibition in assay [1] is 5%; in assay [4], 83% (active). Besides, the values for the inhibition in assay [2] and in assay [3] were 7% and 3%, respectively. Besides, the outcome in assay [5], in assay [6], in assay [7] and in assay [8] was inactive.

For the compound `COc1cc2nc(NCCc3ccccc3)nc(N(C)Cc3ccccc3)c2cc1OC`, the figures for the growth inhibition in assay [1] and in assay [4] were 58% (active) and 96% (active), respectively. The inhibition in assay [2] was 31%; in assay [3] it was -6%. The outcome in assay [5], in assay [6], in assay [7] and in assay [8] was inactive.

For `CCc1ccc(NC(=O)c2ccc(CN3CCCN(CC4CCCCC4)CC3)cc2)cc1`, the values for the growth inhibition in assay [1] and in assay [4] were 48% and 96% (active), respectively. In addition, the figures for the inhibition in assay [2] and in assay [3] were 48% and 3%, respectively. Moreover, the outcome in assay [5], in assay [6], in assay [7] and in assay [8] was inactive.

In the case of `CCCCCCn1c2c(c(=N)c3c1CCC3)CCCC2`, the growth inhibition in assay [1] is 76% (active); in assay [4], 99% (active). Besides, the inhibition in assay [2] was 31%; in assay [3] it was 4%. Moreover, the result in assay [5], in assay [6], in assay [7] and in assay [8] was inactive.

Regarding `N#Cc1cccc(NC(=O)Nc2cccc(OC3CCN(Cc4ccccc4)CC3)c2)c1`, the growth inhibition in assay [1] is 48%; in assay [4], 100% (active). Moreover, the inhibition in assay [2] is 5%; in assay [3], 1%. The outcome in assay [5], in assay [6], in assay [7] and in assay [8] was inactive.

Regarding `c1ccn2c(-c3ncnc(NCc4ccc5c(c4)CCO5)n3)cnc2c1`, the results for the growth inhibition in assay [1] and in assay [4] were 47% and 86% (active), respectively. The figures for the inhibition in assay [2] and in assay [3] were 12% and 0%, respectively. Also, the outcome in assay [5], in assay [6], in assay [7] and in assay [8] was inactive.

In the case of `Cc1ccc2c(=O)cc(CCc3cccc(F)c3F)n(CC(=O)N(Cc3ccc(-c4ccc(C(F)(F)F)cc4)cc3)C3CCN(C(C)C)CC3)c2n1`, the values for the growth inhibition in assay [1] and in assay [4] were 49% and 100% (active), respectively. The values for the inhibition in assay [2] and in assay [3] were 58% (active) and -2%, respectively. The result in assay [5], in assay [6], in assay [7] and in assay [8] was inactive.

Turning to `CCCNC[C@@H](O)[C@H](Cc1ccccc1)NC(=O)c1cc2c3c(c1)c(CC)cn3CCS(=O)(=O)N2C`, the growth inhibition was 98% (active) in assay [1] and 97% (active) in assay [4]. The inhibition in assay [2] is -4%; in assay [3], 2%. The outcome in assay [5], in assay [6], in assay [7] and in assay [8] was inactive.

In the case of `CCCc1ccc(-c2csc(NC(=O)c3ccc([N+](=O)[O-])o3)n2)cc1`, the results for the growth inhibition in assay [1] and in assay [4] were 13% and 85% (active), respectively. The inhibition was 72% (active) in assay [2] and 4% in assay [3]. For the same compound, the outcome in assay [5], in assay [6], in assay [7] and in assay [8] was inactive.

For the compound `Clc1ccc(Sc2cncnc2N2CCOCC2)cc1`, the growth inhibition was -6% in assay [1] and 95% (active) in assay [4]. For the same compound, the results for the inhibition in assay [2] and in assay [3] were 66% (active) and -2%, respectively. For the same compound, the result in assay [5], in assay [6], in assay [7] and in assay [8] was inactive.

Consider `Cc1cc2nc(-c3cccc(C(=O)NC4CCN(Cc5ccccc5)CC4)c3)[nH]c2cc1C`, for which the figures for the growth inhibition in assay [1] and in assay [4] were 13% and 101% (active), respectively. The inhibition in assay [2] is 32%; in assay [3] it was 2%. For the same compound, the outcome in assay [5], in assay [6], in assay [7] and in assay [8] was inactive.

For the compound `COc1cc(-c2cnc(N)c(-c3nc4ccccc4[nH]3)c2)cc(OC)c1OC`, the values for the growth inhibition in assay [1] and in assay [4] were 57% (active) and 101% (active), respectively. In addition, the inhibition in assay [2] is 59% (active); in assay [3], 7%. Besides, the outcome in assay [5], in assay [6], in assay [7] and in assay [8] was inactive.

As to `COCCn1c(C)cc(C(=O)CN2C(=O)NC(C)(c3ccc(C(C)(C)C)cc3)C2=O)c1C` (centres undefined), the results for the growth inhibition in assay [1] and in assay [4] were 96% (active) and 97% (active), respectively. Also, the inhibition in assay [2] is 7%; in assay [3], 1%. Also, the result in assay [5], in assay [6], in assay [7] and in assay [8] was inactive.

Regarding `CN1C(C)(C)CC(NC(=O)c2ccc(-c3nc4ccc(Cl)cc4[nH]3)cc2)CC1(C)C`, the growth inhibition in assay [1] is 36%; in assay [4] it was 99% (active). Also, the inhibition was 23% in assay [2] and -3% in assay [3]. Besides, the outcome in assay [5], in assay [6], in assay [7] and in assay [8] was inactive.

Take `CCC(C)NS(=O)(=O)c1ccc2nc(Nc3ccc(C)cc3)n(C3CCCCC3C)c2c1` (centres undefined): the growth inhibition in assay [1] is 99% (active); in assay [4] it was 95% (active). The inhibition in assay [2] and in assay [3] was 1% in each case. In addition, the outcome in assay [5], in assay [6], in assay [7] and in assay [8] was inactive.

Consider `CCOc1ccc(CCCON2C(N)=NC(N)=NC2(C)C)cc1`, for which the growth inhibition in assay [1] and in assay [4] was 93% (active) throughout. In addition, the figures for the inhibition in assay [2] and in assay [3] were 65% (active) and 0%, respectively. The outcome in assay [5], in assay [6], in assay [7] and in assay [8] was inactive.

The record behind these values is PubChem BioAssay.
